We go through eleven compounds from PubChem BioAssay (EPA / NIEHS).

The structures appear in SMILES notation. Activity calls are given as the source filed them. How the source made its calls: active means hit-call score of the fitted dose curve at least 0.9, where 1 is the maximum; inactive means score below 0.9.

The assay is described as follows: CCTE_Shafer_MEA_acute_spike_number: CCTE's Neural Acute Assay for Total Number of Spikes, Shafer Lab (AID 2284008).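 On AC50: curve fitted for decrease in spike count so AC50 reflects inhibitors.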 Here is the method: CCTE_Shafer_MEA_acute assay is conducted using Axion Biosystems 48 well microelectrode array (MEA) plates and Maestro recording system. Each well of the MEA plate contains a grid of 16 microelectrodes embedded in the culture surface. Electrically active cells, such as neurons, can be cultured over the electrodes, and electrical activity in these cells can be recorded extracellularly. The spontaneous firing of neurons is captured from each electrode on a microsecond timescale providing both temporally and spatially precise data. […] The CCTE_Shafer_MEA_acute assay uses primary cultures of rat cortical neurons. As these cultures mature over time, neural networks develop functional activity and form cohesive networks in which electrical activity can be highly coordinated. Baseline 40-minute recordings are made on days post-plating 13 or 15, followed by a secondary 40-minute recording after chemical exposure.CCTE_Shafer_MEA_acute_spike_number is a component of the CCTE_Shafer_MEA_acute assay. It measures the total number of spikes (action potential firings) in a 40-minute recording in a microelectrode array (MEA) using Axion Biosystems Maestro 768 channel amplifier with the AxIS adaptive spike detector. The recordings before and after chemical treatment are used to calculate a percent change in the spike number in each well. Data from the assay component CCTE_Shafer_MEA_acute_spike_number was analyzed into 1 assay endpoint. This assay endpoint, CCTE_Shafer_MEA_acute_spike_number, was analyzed in the negative analysis fitting direction relative to DMSO as the negative control and baseline of activity. Using a type of functional reporter, gain or loss-of-signal activity can be used to understand electrical activity.
Spontaneous activity in the cortical cultures was recorded using an Axion Biosystems Maestro 768 channel amplifier and Axion Integrated Studios (AxIS) v1.8 (or later) software. The amplifier recorded from all channels simultaneously (gain = 1200 x; sampling rate = 12.5 kHz/channel): raw signals were filtered with a Butterworth band-pass filter (300-5000 Hz), which filters out slower local field potentials leaving only fast potentials, i.e., "spikes", arising from extracellular currents associated with action potentials (Pine 2006; Wheeler and Nam 2011). On-line spike detection of filtered signals was conducted with the AxIS adaptive spike detector, using a threshold of 8x the root mean squared (rms) noise on each channel. Any electrodes with rms noise levels greater than 5 uV were grounded (e.g., no data were recorded). Once grounded, an electrode was grounded for the duration of the experiment. All recordings were conducted at 37 C. Wells were deemed usable if on the day of the exposure >/= 10 electrodes were active (defined as >/= 5 spikes/min). On DIV 13 or 15, a minimum of three wells from one cortical culture preparation were treated with each compound (0.03-40 uM). Prior to recording baseline activity, each mwMEA plate was placed in the Maestro at 37 C and allowed to sit for 20 min while firing rates stabilized. Baseline activity (40 min) was recorded before the addition of each compound. An additional 40 min of spontaneous activity was recorded in the presence of each compound. Changes in network parameters relative to baseline were assessed following compound treatment.
As to `CO[Si](OC)(OC)c1ccccc1`, the result was inactive.

With `CN1C(=O)N(C)C(O)C1O` (stereo unspecified), the result was inactive.

For the compound `CCCCC(CC)COC(=O)c1ccccc1O` (stereo unspecified), the result was inactive.

Take `CCOC(=O)c1ccccc1C(=C1C=C(Br)C(=O)C(Br)=C1)c1cc(Br)c(O)c(Br)c1`: the outcome was inactive.

As to `Nc1ccc(N)c(Cl)c1`, the compound was called inactive.

The term AC50 denotes the midpoint of the concentration-response curve, whichever way the signal moves. Take `Nc1ncn([C@@H]2O[C@H](CO)[C@@H](O)[C@H]2O)c(=O)n1`: the AC50 was 7.65 nM (active).

Regarding `O=C1CCCN1CCO`, the call was inactive.

In the case of `CCO[Si](C)(OCC)OCC`, the compound was classed as inactive.

On to `C=C[Si](OC(C)=O)(OC(C)=O)OC(C)=O`, for which the outcome was inactive.

In the case of `CCCCC(CC)COCC1CO1` (stereo unspecified), the compound was classed as inactive.

For `O=C(c1ccc(O)cc1)c1ccc(O)cc1O`, the compound was called inactive.
